Measurements from PubChem BioAssay.
Active and inactive are the calls of the source.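 The calls were made as follows, unless noted: active = inhibition above 20% together with a positive visual image hit; inconclusive = visual image hit but inhibition not above 20%; inactive = no visual image hit.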

What was measured:
[1] = inhibitors of TNFa-induced NFkB p65 translocation, primary screen, imaging, HUVEC, MLSMR starter and 10KST1 sets (AID 438); conditions: HUVEC TNFa-induced p65 nuclear translocation; cell count: measured here: nuclei count (cytotoxicity indicator), at 2.08 µM; inhibition: at 2 µM, stronger effect = higher value, 0% TNFa-plus-vehicle, 100% no-TNFa wells;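 also: compound added about 3h40 before a 20 min TNFalpha stimulation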;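 as to inhibition: signal is the nuclear over cytoplasmic p65 intensity ratio per well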
[2] = inhibitors of mutant huntingtin aggregation, primary screen, imaging, exon1htt(103Q)mCFP cells, high-content imaging (AID 483;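 active = visual image review flags a hit and inhibition of aggregation exceeds 20%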;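 also: compound exposure lasted 3 days before fixation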;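 as to nuclei count: percent of the per-plate median nuclei count of sample wells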); conditions: exon1htt(103Q)mCFP cell line, aggregate imaging, at 2 µM; inhibition of aggregation: stronger effect = higher value; nuclei count: measured here: cell count, toxicity
[3] = inhibitors of E-selectin induction by TNFa, primary screen, imaging, HUVEC, immunofluorescence, MLSMR starter and 10KST1 sets (AID 487;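 active = visually confirmed hit in the image check and inhibition above 20%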;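 as to inhibition: signal is fraction of cell area covered by stained E-selectin grains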;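 as to nuclei count: 100% = median nuclei count of all wells on the same plate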); conditions: HUVEC TNFalpha-induced E-selectin immunofluorescence imaging, at 2 µM; inhibition: stronger effect = higher value; nuclei count: measured here: cell number, toxicity
[4] = biological target: Voltage-gated potassium channel subunit beta-2 (Rattus norvegicus) (UniProt P62483); test: KvBeta enzyme negative modulators, primary screen, biochemical, NADPH fluorescence (AID 622;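 active = fluorescence slope higher than the sample average by over 3 SD, cut at about -0.22 in these data, passing the limit was not always enough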;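 also: slope of raw intensity against log time taken from 70 to 1610 s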); conditions: recombinant KvBeta, 4-cyanobenzaldehyde reduction, at 10 µM, stronger effect = higher value
[5] = biological target: Voltage-gated potassium channel subunit beta-2 (Rattus norvegicus) (UniProt P62483); test: KvBeta positive modulators, primary screen, biochemical, NADPH fluorescence (AID 623;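 active = NADPH fluorescence slope more negative than the mean of all samples by about 3 SD, 99.7% confidence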;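 also: fluorescence intensity change per second fitted from 20 to 320 s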); conditions: Recombinant KvBeta, NADPH fluorescence decrease slope, 10 min; at 10 µM; stronger effect = lower value
[6] = biological target: Alpha-2C adrenergic receptor (Homo sapiens) (UniProt P18825); test: modulators of alpha2C/GIRK thallium flux, primary screen, cell-based, HEK293 alpha2C/GIRK1/2 (AID 624;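 active = fluorescence slope after compound addition differing from the mean of all screened samples at 99.7% confidence, in either direction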;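 also: slope of fluorescence ratio to pre-addition baseline per second over 15 to 24 s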); conditions: thallium flux BTC fluorescence, at 10 µM, actives lie on both sides
[7] = inhibitors of Sendai virus-induced IRF3 signaling, primary screen, TLR/RLR signaling modifier project, cell-based, Sendai virus stimulus, luciferase, 10K MLSCN set (AID 602276;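 active = inhibition at or above 50% at 10 µM; inactive = inhibition below 50%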;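 also: firefly luciferase from ISG56 promoter only with Renilla not read in this screen; 0% = Sendai virus plus DMSO and 100% = medium plus DMSO without virus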); conditions: HEK293 RL24 IRF3 luciferase reporter, at 10 µM, stronger effect = higher value
[8] = inhibitors of poly I:C-induced TLR3 signaling, primary screen, cell-based, poly I:C stimulus, luciferase, 10K MLSCN set (AID 602277;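 active = inhibition of the reporter signal at or above 50%; inactive = inhibition below 50%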); conditions: HEK293-TLR3 RL24 IRF3 luciferase reporter, at 10 µM, stronger effect = higher value

Sequence of Alpha-2C adrenergic receptor (Homo sapiens) (P18825 whole entry, looked up): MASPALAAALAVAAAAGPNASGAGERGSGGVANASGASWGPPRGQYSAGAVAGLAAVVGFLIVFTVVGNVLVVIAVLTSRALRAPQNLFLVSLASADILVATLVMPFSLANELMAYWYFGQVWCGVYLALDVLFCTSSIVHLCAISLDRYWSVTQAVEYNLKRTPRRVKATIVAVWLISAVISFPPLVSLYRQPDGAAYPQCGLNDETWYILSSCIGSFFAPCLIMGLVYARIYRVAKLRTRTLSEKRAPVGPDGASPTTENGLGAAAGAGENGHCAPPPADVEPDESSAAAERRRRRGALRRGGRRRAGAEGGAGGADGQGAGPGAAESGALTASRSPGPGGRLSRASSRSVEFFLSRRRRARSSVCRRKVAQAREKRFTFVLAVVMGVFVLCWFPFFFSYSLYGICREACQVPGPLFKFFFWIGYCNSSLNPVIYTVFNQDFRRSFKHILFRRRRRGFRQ
Sequence of Voltage-gated potassium channel subunit beta-2 (Rattus norvegicus) (P62483 whole entry, looked up): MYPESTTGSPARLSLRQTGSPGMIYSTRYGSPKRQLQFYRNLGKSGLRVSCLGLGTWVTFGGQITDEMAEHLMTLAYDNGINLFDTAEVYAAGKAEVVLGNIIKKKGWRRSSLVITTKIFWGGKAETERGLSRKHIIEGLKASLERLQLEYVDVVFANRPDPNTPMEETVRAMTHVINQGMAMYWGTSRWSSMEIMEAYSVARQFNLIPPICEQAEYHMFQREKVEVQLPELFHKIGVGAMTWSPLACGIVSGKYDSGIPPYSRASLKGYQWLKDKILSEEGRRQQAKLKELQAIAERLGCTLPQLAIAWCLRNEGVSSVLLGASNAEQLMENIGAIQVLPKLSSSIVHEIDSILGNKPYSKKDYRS

SMILES | cell count [1] | inhibition [1] | inhibition of aggregation [2] | nuclei count [2] [%] | inhibition [3] | nuclei count [3] [%] | fluorescence slope [4] | NADPH fluorescence slope [5] | slope [6] | inhibition [7] | inhibition [8]
COc1ccc(N(CC(=O)N2CCCCC2)S(=O)(=O)c2ccccc2)c(OC)c1 | 622 | -7.8% (inactive) | -4.8% (inactive) | 104 | -218% (inactive) | 132 | -0.278 (inactive) | -7.4e-06 (inactive) | 0.00613 (inactive) | 12% (inactive) | 26.9% (inactive)
CCCn1c(SCC(=O)N2CCc3ccccc3C2)nc2c1c(=O)n(C)c(=O)n2C | 430 | -9.2% (inactive) | -13.1% (inactive) | 115 | -47.7% (inactive) | 117 | -0.303 (inactive) | 8.7e-06 (inactive) | 0.00547 (inactive) | 2.01% (inactive) | -39% (inactive)
CCOC(=O)N1CCC(NC(=O)C2CCC(Cn3c(=O)[nH]c4ccccc4c3=O)CC2)CC1 (stereo not drawn) | 609 | -0.3% (inactive) | -10.3% (inactive) | 105 | -89.5% (inactive) | 101 | -0.546 (inactive) | 3.1e-05 (inactive) | 0.00617 (inactive) | 6.35% (inactive) | 20.6% (inactive)
Cc1ccccc1-c1nc(CS(=O)(=O)CC(=O)NCc2ccccc2)c(C)o1 | 642 | 2.8% (inactive) | -36.7% (inactive) | 75.5 | 16.5% (inactive) | 106 | -0.532 (inactive) | -2.1e-05 (inactive) | 0.00661 (inactive) | 9.9% (inactive) | 24.3% (inactive)
O=C(CN(Cc1ccco1)C(=O)c1cc(=O)[nH]c2ccccc12)Nc1ccccc1Br | 498 | -22.4% (inactive) | 11.6% (inactive) | 103 | 10.6% (inactive) | 105 | -0.58 (inactive) | -4.1e-05 (inactive) | 0.00457 (inactive) | 16% (inactive) | 16.8% (inactive)
Cc1ccc(C2c3c(oc4ccccc4c3=O)C(=O)N2c2nnc(C(C)C)s2)o1 (stereo not drawn) | 622 | -13.1% (inactive) | -21.4% (inactive) | 90.4 | -37.8% (inactive) | 102 | -0.436 (inactive) | -5.6e-05 (inactive) | 0.00484 (inactive) | 9.17% (inactive) | 19.7% (inactive)
Nc1nonc1-n1nnc(C(=O)c2ccccc2)c1-c1ccccc1 | 412 | -20% (inactive) | 1.5% (inactive) | 110 | 28.1% (inactive) | 103 | -0.571 (inactive) | 7.3e-06 (inactive) | 0.00623 (inactive) | 10.9% (inactive) | 2.08% (inactive)
Cn1c(=O)c2c(nc(SCCCC#N)n2Cc2c(F)cccc2Cl)n(C)c1=O | 868 | 0.6% (inactive) | 9.8% (inactive) | 82.3 | -6.8% (inactive) | 108 | -0.589 (inactive) | -6.6e-06 (inactive) | 0.00598 (inactive) | -9.31% (inactive) | 7.45% (inactive)
CCn1nnnc1SCC(=O)N1CCOCC1 | 707 | 11.3% (inactive) | -2% (inactive) | 122 | -0.6% (inactive) | 122 | -0.637 (inactive) | 3.1e-06 (inactive) | 0.0034 (inactive) | 14.6% (inactive) | 8.47% (inactive)
NS(=O)(=O)c1ccc(NC(=O)N[C@@H](Cc2ccccc2)C(=O)O)cc1 | 292 | -0.8% (inactive) | 5.2% (inactive) | 104 | 16.6% (inactive) | 99.7 | -0.485 (inactive) | -4.3e-05 (inactive) | 0.00476 (inactive) | 10.6% (inactive) | 16.6% (inactive)
CCN(CC)CCOC(=O)c1cccc(OC)c1 | 249 | 4.3% (inactive) | -8.4% (inactive) | 114 | 16.1% (inactive) | 98.7 | -0.638 (inactive) | -2.4e-05 (inactive) | 0.00412 (inactive) | 6.23% (inactive) | 14.4% (inactive)
Cc1csc(NC(=O)CCS(=O)(=O)c2ccc(Br)cc2)n1 | 721 | 0% (inactive) | -30.9% (inactive) | 91.7 | 5.7% (inactive) | 115 | -0.609 (inactive) | 1.8e-05 (inactive) | 0.00541 (inactive) | -20.4% (inactive) | -7.68% (inactive)
COC(=O)C1=C(C)NC(C)=C(C(=O)OC)C1C(=O)OC1CCCCC1=O (stereo not drawn) | 487 | 8.7% (inactive) | 32.7% (inactive) | 87.8 | 61.1% (active) | 80.2 | -0.425 (inactive) | -3.3e-06 (inactive) | 0.00528 (inactive) | 1.65% (inactive) | 27.7% (inactive)
CCCCN(C)Cc1c(O)ccc2c(-c3ccccc3)cc(=O)oc12 | 303 | 0.3% (inactive) | 5% (inactive) | 103 | -26.5% (inactive) | 96.4 | -0.158 (active) | -2.3e-05 (inactive) | 0.00475 (inactive) | -3.57% (inactive) | 28.4% (inactive)
O=C(NCc1nc2ccccc2[nH]1)c1ccco1 | 440 | 0.8% (inactive) | 1.3% (inactive) | 113 | -228% (inactive) | 140 | -0.38 (inactive) | -5.6e-05 (inactive) | 0.00592 (inactive) | -2.68% (inactive) | -21.9% (inactive)
Cc1ccc(NC(=O)COS(=O)c2ccc(C)cc2)cc1 (stereo not drawn) | 420 | 5.8% (inactive) | 2.9% (inactive) | 94.3 | -11.2% (inactive) | 125 | -0.58 (inactive) | -2e-05 (inactive) | 0.00583 (inactive) | 6.94% (inactive) | -1.39% (inactive)
Cc1ccc(C)c2[nH]c(=O)c(CCNC(=O)c3ccc(Br)o3)cc12 | 327 | -9.8% (inactive) | 14.1% (inactive) | 87 | 23.8% (inactive) | 97.7 | -0.481 (inactive) | -0.000268 (inactive) | 0.00492 (inactive) | -1.8% (inactive) | -1.41% (inactive)
O=C(Nc1ccccc1-c1nc2ccccc2o1)c1ccc2c(c1)OCCO2 | 530 | -7.2% (inactive) | -29.9% (inactive) | 99.2 | 48.6% (inactive) | 87.4 | -0.131 (inactive) | 1.2e-05 (inactive) | 0.0146 (inactive) | 11.3% (inactive) | 13.7% (inactive)
C#CCSc1nnc(-c2ccccc2)c(=O)[nH]1 | 903 | -8.2% (inactive) | 0.6% (inactive) | 127 | -57.3% (inactive) | 109 | -0.505 (inactive) | -4.9e-05 (inactive) | 0.00603 (inactive) | -0.0999% (inactive) | -4.88% (inactive)
Cc1cc(C)c(C(=O)Nc2ccc(S(=O)(=O)Nc3onc(C)c3C)cc2)c(C)c1 | 680 | 0.3% (inactive) | -6.2% (inactive) | 113 | -36.9% (inactive) | 114 | -0.493 (inactive) | -2.1e-05 (inactive) | 0.00709 (inactive) | 18.6% (inactive) | 22.1% (inactive)
O=C(NCc1cccs1)C(Cc1ccccc1)n1cccc1 (stereo not drawn) | 602 | -6.3% (inactive) | 6.2% (inactive) | 95.4 | -25.8% (inactive) | 115 | -0.614 (inactive) | -5.2e-05 (inactive) | 0.00634 (inactive) | 1.52% (inactive) | 26.2% (inactive)
O=C(c1cccs1)N(Cc1ccco1)Cc1cc2ccccc2[nH]c1=O | 420 | 6.2% (inactive) | -7.1% (inactive) | 107 | -40% (inactive) | 84.3 | -0.343 (inactive) | -3.2e-05 (inactive) | 0.00483 (inactive) | -11% (inactive) | -8.09% (inactive)
COCCOC(=O)C1=C(N)OC2=C(C(=O)CC(C)(C)C2)C1c1cccnc1 (stereo not drawn) | 662 | 4.8% (inactive) | 9.7% (inactive) | 139 | 22.6% (inactive) | 112 | -0.452 (inactive) | -4.3e-05 (inactive) | 0.00687 (inactive) | -8.98% (inactive) | 19% (inactive)
Cn1c(=O)[nH]c(=O)c2c1nc(N1CCCCCC1)n2CCCSc1nc2ccccc2o1 | 256 | 4.7% (inactive) | -1.5% (inactive) | 102 | -64.8% (inactive) | 98.7 | -0.609 (inactive) | -4.5e-05 (inactive) | 0.00527 (inactive) | 14.2% (inactive) | 9.47% (inactive)
Cc1ccc(S(=O)(=O)NCCSc2nnnn2-c2ccc(C(N)=O)cc2)cc1 | 650 | -2.6% (inactive) | 2.1% (inactive) | 115 | -14.3% (inactive) | 111 | -0.564 (inactive) | 4.8e-06 (inactive) | 0.00721 (inactive) | -0.501% (inactive) | 12.6% (inactive)
Cc1ccc(C)c(N2CCN(CCCNC(=O)Cn3cc4c(n3)CCC(C)C4)CC2)c1 (stereo not drawn) | 554 | 9.9% (inactive) | -8.9% (inactive) | 90.9 | 29.9% (inactive) | 106 | -0.574 (inactive) | -2.4e-05 (inactive) | 0.00559 (inactive) | 13.6% (inactive) | 41% (inactive)
O=C(CC1Oc2ccccc2NC1=O)NCCCN1CCOCC1 (stereo not drawn) | 620 | 6.1% (inactive) | -1.6% (inactive) | 112 | 24.8% (inactive) | 100 | -0.56 (inactive) | -1.9e-05 (inactive) | 0.00542 (inactive) | 8.81% (inactive) | 38.3% (inactive)
CC(C)OC(=O)C1C2C=CC3(CN(Cc4cccs4)C(=O)C13)O2 (stereo not drawn) | 469 | 5% (inactive) | 0.9% (inactive) | 83.9 | -92.4% (inactive) | 111 | -0.533 (inactive) | -1.6e-05 (inactive) | 0.005 (inactive) | 20.6% (inactive) | 32.2% (inactive)
